Sequences and labels used below:
B1: ENSG00000107863:be:win_1951|CDS|ENSG00000107863|bound_else_gene|NA|bound_elsewhere_windowed (ssRNA)
RNA: GGGAGUUCUACAGUCCGACGAUCCCAGUAAAUCACUUGCAUCAGAACAGUCUGUUGAAUCAGCAGACAUGGGUAAGGACUGACAGUGCCCCCGAUCAGCAAGUGGAGACUGGGAAAUCCCCCUCUUUAUCUGGAGCCUCUGCCCAACAGAGGAUUGAGCAUCA
B2: ENSG00000177426:stop:overlap|stop_codon|ENSG00000177426|stop_codon|NA|stop_codon (ssRNA)
RNA: GGGAGUUCUACAGUCCGACGAUCCUCAAAGACAGAAGGAAUAUCUUUUUAUUGUAAACUUGAUAGUGUUAAAAGCUAAUAACUAGCUAUUUAGAGAACACAGAAACACUUGACAGUCAUCUAUCAGAUAGCAUUUCCUUUAAUCAACAGAGGAUUGAGCAUCA
B3: ENSG00000070961:be:win_4551|3pUTR|ENSG00000070961|bound_else_gene|NA|bound_elsewhere_windowed (ssRNA)
RNA: GGGAGUUCUACAGUCCGACGAUCAAUGAAAGAUGCUUGAAAUGCUUUUGUUAUUUCAGGCAAAUCAAAUUAAAUCAGACUAUCAAACUACAAGAGAACCUUAGUCUUUUUUGUUUUUGUCUAAACAUGUUAGUUUAGUGAUGUCAACAGAGGAUUGAGCAUCA
B4: chr1:213241217:213241334:+|CDS|ENSG00000136643|unk|FALSE|unique (ssRNA)
RNA: GGGAGUUCUACAGUCCGACGAUCAGUUCUCCAAGAACAUCAGAUUCCCUCAGUAGAUCAAAAAAUAGCCCCAUGGAAUUCUUUAGGAUAGACAGUAAGGAUAGCGCAAGUGAACUCCUGGGACUUGACUUUGGAGAAAAAUUGCAACAGAGGAUUGAGCAUCA
B5: ENSG00000120802:stop:overlap|stop_codon|ENSG00000120802|stop_codon|NA|stop_codon (ssRNA)
RNA: GGGAGUUCUACAGUCCGACGAUCGUGGAACAUUAUUUGGAGGAGAAGUAUGCAAAGUAAUUAAAAAGCGUGGAAAUAAACACUAGUAAAAUUAAGGACAAAAAGACAUCUAUCUUAUCUUUCAGGUACUUUAUGCCAACAUUUCAACAGAGGAUUGAGCAUCA
B6: chr3:121431430:121432303:-|three_prime_utr|ENSG00000051341|control|control|control (ssRNA)
RNA: GGGAGUUCUACAGUCCGACGAUCUGGAAAGAACAGAGAUUACCCUUUCACCUACCUCAGCAAAACAAACUUUCAAGUCUUGAUAGACUUAGCCUAGUAAUUUUAUAGUGAGAGUUUCAAACUAUAUAUCAGUGUCUAUAGCAUCAACAGAGGAUUGAGCAUCA
B7: chr9:122240152:122240253:-|3pUTR|ENSG00000119446|msi1|FALSE|unique (ssRNA)
RNA: GGGAGUUCUACAGUCCGACGAUCCUUCUUGGAGUAUAGAAUUCACCAUUUUAUCCGUAAGUCUUCAAAGGAUUAUGGUGGACUAGAACUUACAUAGUGCAAAAUAGUCUUCUAUUUUUAAUAGGAACUUAGAAAAAACUUAGACAACAGAGGAUUGAGCAUCA
B8: chr1:213241217:213241334:+|CDS|ENSG00000136643|unk|total|mutant (ssRNA)
RNA: B4 RNA with U53C, A54C, U65C, A66C, U83C, A84C, U88C, A89C, U101C, A102C
B9: chr9:122240152:122240253:-|3pUTR|ENSG00000119446|msi1|total|mutant (ssRNA)
RNA: GGGAGUUCUACAGUCCGACGAUCCUUCUUGGAGUACCGAAUUCACCAUUUUAUCCGUAAGUCUUCAAAGGAUUAUGGUGGACCCGAACUUACACCGUGCAAAACCGUCUUCUAUUUUUAACCGGAACUCCGAAAAAACUCCGACAACAGAGGAUUGAGCAUCA
B10: ENSG00000198589:be:win_3051|CDS|ENSG00000198589|bound_else_gene|NA|bound_elsewhere_windowed (ssRNA)
RNA: GGGAGUUCUACAGUCCGACGAUCAGAAAUGAAAGCUGAGCAAGAAAAUCAGGAGUUACCAGAUGAAGGCACUUUGGAAGAAACACUGACAAAUGAGACAAGGAAUGCAGAUGAUUUAGAAGUAUCUUCUGACAUAAUAGAAGCCAACAGAGGAUUGAGCAUCA
B11: chr8:58582127:58582250:+|3pUTR|ENSG00000137575|unk|total|mutant (ssRNA)
RNA: GGGAGUUCUACAGUCCGACGAUCUUCAUAUUACUUCCGUUCUACCGCAUACUUGCAUCUUUAACAUGCUAUCACCGUACAUUCCGAAUGAUUGCCUUUGAUUUUUUUUUUAAAUUCUGUGUGUGUGUGUGUAAAAUGCCAAUUCAACAGAGGAUUGAGCAUCA
B12: chr3:44491765:44499181:-|three_prime_utr|ENSG00000178917|control|control|control (ssRNA)
RNA: GGGAGUUCUACAGUCCGACGAUCACUAAUCACAGUGGAGACCAUACCUACUUGCUUUUCCUUGGGUCACUAAGGUGGGAGAGUAGGUGCAACUUAGUCUGAUCCUUACUUAGUAGGAAAUUGGGGAUUACAUCUGUCAUUAACCAACAGAGGAUUGAGCAUCA
B13: chr11:59152587:59152688:+|CDS|ENSG00000166801|msi1|FALSE|unique (ssRNA)
RNA: GGGAGUUCUACAGUCCGACGAUCAUUGAAAACUUCAAGAAAAAAAUGAAAGUAAAAAAUGGGGAAACAUUAUUUGAAUUGCAUAGAACAACGUUUGGGAAAGUAACAAAAAAUUCUUCUUCGAUUAAAGUAGUGAAACUUCUUCAACAGAGGAUUGAGCAUCA
B14: chr3:98797769:98798349:-|3pUTR|ENSG00000057019|msi1|total|mutant (ssRNA)
RNA: GGGAGUUCUACAGUCCGACGAUCUUGUUUUUGAUACCUCCUGGCAGCUUCCAUGUCACCACUUGUUCAUACCUGCCCAGAGCCCGUUUCCGACAUGGCAAAACCGAAAUCAUCUGUAAUUUAUCCGCUAACAAUGUAAAACCACAACAGAGGAUUGAGCAUCA
B15: chrX:71101288:71101389:+|CDS|ENSG00000184481|unk|FALSE|unique (ssRNA)
RNA: GGGAGUUCUACAGUCCGACGAUCGGAGGCCCUGCUCACCUCUGAUACGCCACCACCCCCUGCUGACGUCCUCAUGACCCAGGUAGAUCCCAUUCUGUCCCAGGCUCCGACUCUUCUGUUGCUGGGGGGGCUUCCUUCCUCCAGCAACAGAGGAUUGAGCAUCA
B16: chr2:16549458:16552935:-|three_prime_utr|ENSG00000197872|control|control|control (ssRNA)
RNA: GGGAGUUCUACAGUCCGACGAUCUUGCUACUGGAGUCCUUUAACAACAUCUAUAACGAUAAAAAAUUCCUAAUUGUUUGUGGUAGUAUUUUAAUUCUAGAUGUGUUAUCUCUCUGGGAAGUAUAGUUUAUAGAAACACAAAAUCAACAGAGGAUUGAGCAUCA
B17: chrX:71300841:71300885:+|3pUTR|ENSG00000147140|msi1_unk|total|mutant (ssRNA)
RNA: GGGAGUUCUACAGUCCGACGAUCCCCCAUAUAUUACCCCUUCAUGUCCUAAAGAAGACAUUUUCUCUCCGAGAUUUUCAUUUCCGUGUAUCUUUAAAAAAAAAUCUUGUGUUAACUUGCCUCCAUCUUUUUCUUGGGUGAGGACAACAGAGGAUUGAGCAUCA
B18: chr6:73594753:73594854:-|3pUTR|ENSG00000119899|unk|FALSE|unique (ssRNA)
RNA: GGGAGUUCUACAGUCCGACGAUCGGUUCACAUACCUGCCUGCUAGUCGGGCAACAUGAAGUAGGACAGUUCUGUUGAUUUUUUAGGGCCAUACUAAAGGGAAUGAGCUGAAACAGACCUCCUGAUACCUUUGCUUAAUUAAACCAACAGAGGAUUGAGCAUCA
B19: chr16:57253408:57253449:+|3pUTR|ENSG00000102931|msi1_unk|FALSE|overlapping (ssRNA)
RNA: GGGAGUUCUACAGUCCGACGAUCUGUGUGGUAGAUUACUUAUCAGAAAACAUAUAUGUCAUCUCUAGAACGAAGAAAAAGCAUAGUAGUUCAAUUCCCAGUGUGUCCCUUUGAUUUUUUUUUUUUAAUAGUAAAAAUAAGAAUCAACAGAGGAUUGAGCAUCA
B20: ENSG00000070961:be:win_3151|CDS|ENSG00000070961|bound_else_gene|NA|bound_elsewhere_windowed (ssRNA)
RNA: GGGAGUUCUACAGUCCGACGAUCACAUUACUCUGGGGCCAGCUUAUUUCAACAAUUCCAACUAGCCGUUUAAAAUUCCUCAAAGAAGCUGGUCAUGGAACACAAAAGGAAGAAAUACCUGAGGAGGAAUUAGCAGAGGAUGUUCAACAGAGGAUUGAGCAUCA
B21: ENSG00000139428:stop:overlap|stop_codon|ENSG00000139428|stop_codon|NA|stop_codon (ssRNA)
RNA: GGGAGUUCUACAGUCCGACGAUCUAUUACUAUUCUUAACACUUACCUGUUCCUGGCUACCAUUUCUCCAUGGCGGGCCUGACUAGGUUUGCUCUGGAAUUAGUCACAGAAAAGGGCCAUACAUUUGCCGAAGAGCUUCAGAAACAACAGAGGAUUGAGCAUCA
B22: chr5:111496093:111496242:-|3pUTR|ENSG00000164211|unk|FALSE|unique (ssRNA)
RNA: GGGAGUUCUACAGUCCGACGAUCUUUACAUGUAUAGUUAAAUAUUAAAAUUCAUCUCUUGCAGUUCAAUAAAAGCUAUAGUAUAGAUUUUAUUUUUAAGAAGUUUAUAUAAUUCUUUUGUGAACCAAUAUGUAAAACUAGAAUCAACAGAGGAUUGAGCAUCA
B23: chrX:71300841:71300885:+|3pUTR|ENSG00000147140|msi1_unk|FALSE|overlapping (ssRNA)
RNA: B17 RNA with C68U, C69A, C83U, C84A
B24: ENSG00000198589:be:win_9451|3pUTR|ENSG00000198589|bound_else_gene|NA|bound_elsewhere_windowed (ssRNA)
RNA: GGGAGUUCUACAGUCCGACGAUCUUAAACUAUCAUCUCCACCUUCCUUUUGAUUAGCAAUUUGUACUAAGAAACGAAACAAUGUUAUUUGGUGGUGUAUAAUUCUACUUUUCUAGUAGAUUACUGUGUGGAAUUCUGUGAAAACAACAGAGGAUUGAGCAUCA
B25: chr16:57253408:57253449:+|3pUTR|ENSG00000102931|msi1_unk|total|mutant (ssRNA)
RNA: B19 RNA with U31C, A32C, U65C, A66C, U83C, A84C, U86C, A87C, U128C, A129C
B26: chr22:45843749:45843850:+|3pUTR|ENSG00000130638|msi1|FALSE|unique (ssRNA)
RNA: GGGAGUUCUACAGUCCGACGAUCAAAUUGCAAGUGUUUGAAGAUUUAUAAGUACAAAUUUGGGAACAUACAAAUCUUUUAGGUAGUAGAGUUUAACGUGUAUAAGCUAAAAGUGAAAGUAACUGAGUGUUCUCUUGUUUCUUUCAACAGAGGAUUGAGCAUCA
B27: chr14:51255895:51255996:+|3pUTR|ENSG00000139921|msi1_unk|FALSE|overlapping (ssRNA)
RNA: GGGAGUUCUACAGUCCGACGAUCGUGAAUCCAUUAGAUUUACAGUAUCGUAAUAUACAAGUUUUCUUUAAAGCCCUCUCCUUUAGAAUUUAAAAUAUUGUACCAUUGAAGAGUUUGGAUGUGUAACUUGUGAUGCCUUAGAAACAACAGAGGAUUGAGCAUCA

For 27 molecules, binding signal results are on record in publication PMC12136788.

Changes are numbered by the printed parent chain. Over roughly 5,800 sequences, “enrichment r” has its median near 0.54; the highest 2% begin near 16. Only a selection was taken, and the highest values are over-represented in it overall.

In this assay the target is MSI1 full-length (mouse, UniProt Q61474 1-362). Put plainly: nsRBNS (natural sequence RNA bind-n-seq); RBNS binding buffer (assumed for nsRBNS): 25 mM Tris pH 7.5, 150 mM KCl, 3 mM MgCl2, 0.01% Triton X-100, 500 ug/ml BSA, 20 U/ml SUPERase-In, 4 C; UNK is unkempt and MSI1 is Musashi-1; names of the RNAs are library labels; protein concentration not given here; high values mean tight binding.
Chain of MSI1 full-length (Q61474 whole entry): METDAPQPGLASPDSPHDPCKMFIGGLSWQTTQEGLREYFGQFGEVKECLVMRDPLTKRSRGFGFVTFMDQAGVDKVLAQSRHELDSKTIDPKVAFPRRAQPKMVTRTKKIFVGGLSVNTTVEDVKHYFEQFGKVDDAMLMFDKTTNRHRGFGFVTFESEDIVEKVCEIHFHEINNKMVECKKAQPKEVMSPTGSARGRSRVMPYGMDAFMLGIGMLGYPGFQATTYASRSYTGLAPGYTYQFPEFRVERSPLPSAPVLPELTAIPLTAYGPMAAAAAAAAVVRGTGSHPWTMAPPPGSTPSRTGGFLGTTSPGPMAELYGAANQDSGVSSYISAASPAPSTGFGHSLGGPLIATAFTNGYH
For B1, the binding signal stood at 0.425 enrichment R. For B2, the binding signal came out at 0.812 enrichment R. With B3 the figure was 1.39 enrichment R; with B4, 24.6 enrichment R. Turning to B5, the binding signal was 1.57 enrichment R. The molecule B6 gave a binding signal of 17.4 enrichment R. Turning to B7, the binding signal amounted to 20.5 enrichment R. Molecule B8 displayed a binding signal of 0.533 enrichment R.

Turning to B9, the binding signal came to 0.272 enrichment R.

B10 showed a binding signal of 0.825 enrichment R. The molecule B11 showed a binding signal of 0.478 enrichment R. B12: the binding signal worked out at 0.646 enrichment R. B13 came in with a binding signal of 0.574 enrichment R. In turn, B14 showed a binding signal of 0.808 enrichment R. The same measure for B15: 0.429 enrichment R; for B16: 25 enrichment R.

In turn, B17 registered a binding signal of 0.906 enrichment R. On to B18, for which the binding signal worked out at 0.746 enrichment R. With B19 the figure was 21 enrichment R; with B20, 0.641 enrichment R. Consider B21, for which the binding signal was found to be 18.8 enrichment R. The same measure for B22: 2.64 enrichment R; for B23: 16.5 enrichment R; for B24: 1.55 enrichment R. B25 displayed a binding signal of 0.465 enrichment R. B26 returned a binding signal of 7.75 enrichment R. In turn, B27 had a binding signal of 5.27 enrichment R.
